Screening data deposited in PubChem by National Center for Advancing Translational Sciences (NCATS).
Cycloheximide cs = counter-screen for Shiga toxin inhibitors: cycloheximide protein synthesis inhibition. cell reporter, cycloheximide protein synthesis inhibition counterscreen. max response, %. 12% of 300,000 active; in the data active means max response mostly above about 13%, no sharp cut-off; inactive means mostly below about 14%; further: read at 38.3 µM for the half of the compounds with a filed dose; 0% is about no effect
Shiga inhibitor = inhibitors of Shiga toxin in Vero cells | inhibition, % at 38.7 µM | 9.2% of 290,000 active | Vero cells, Shiga toxin protein synthesis inhibition reporter; in the data active means inhibition mostly above about 28%, no sharp cut-off; inactive means mostly below about 43%; further: 0% is about no effect
LmPK inh = inhibitors of Leishmania mexicana pyruvate kinase. Q27686. purified LmPK, Kinase-Glo ATP luminescence, 1 h. Potency, µM (top dose mostly 57.5 µM), for the others: at the top dose activity change, negative = inhibition, usual class: inhibitors. 0.37% of 290,000 active; further: potency means the concentration at half of the fitted maximal effect; on the % scale 0 is the no-effect control and ±100 the full control effect
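Kinase-Glo luminescence read after 1 h RT reaction of 0.1 nM LmPK with 0.5 mM PEP and 0.1 mM ADP. Activity scaled between uninhibited and enzyme-free controls.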
TbPYK inhibitor = T. brucei pyruvate kinase inhibition; Q57TT1; TbPYK enzyme, Kinase-Glo Plus ATP luminescence, 45 min; Potency, µM (titrated, usually from 76.8 µM), for the others: at the top dose activity, negative = inhibition, usual class: inhibitors; 0.12% of 410,000 active; further: potency means the concentration at half of the fitted maximal effect; on the % scale 0 is the no-effect control and ±100 the full control effect; nearly all actives have a fitted effect of over 50% in size
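Quantitative HTS: titrated library compounds versus trypanosomal pyruvate kinase in TEA buffer (pH 7.2) containing KCl, MgCl2, BSA and Tween-20. Reactions were initiated with ADP, 130 uM final. Kinase-Glo Plus luminescence was read after 45 min at RT.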
RE007 growth inh = less growth of the S. pombe RE007 Vpr strain; Potency, µM (doses to about 92.2 µM), without a hit: at the highest dose activity change, negative = less growth, usual class: inhibitors; AID 651644; 0.21% of 360,000 active; S. pombe RE007 Vpr strain, BacTiter-Glo ATP luminescence, 24 h; active means well fitted falling curve with a large enough effect; inconclusive means small, poorly fitted or top-dose-only effect; inactive means no such curve, though single readings can be large or run the other way; further: potency means the concentration at half of the fitted maximal effect; on the % scale 0 is the no-effect control and ±100 the full control effect; nearly all actives have a fitted effect of over 50% in size
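Fission yeast strain RE007, carrying one chromosomally integrated HIV-1 vpr copy, was seeded at OD 0.01 in PMG+AL medium with 23 nL pinned compound. After 24 h at 30 °C and 99% humidity, viability was read by BacTiter-Glo luminescence.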
Giardia FBPA inh = Giardia lamblia aldolase inhibition; A8B2U2; purified Giardia FBPA; Potency, µM (doses to about 59.6 µM), for inactives: top-dose activity, negative = inhibition, actives largely listed as inhibitors; 0.71% of 290,000 active; further: potency means the concentration at half of the fitted maximal effect; on the % scale 0 is the no-effect control and ±100 the full control effect; nearly all actives have a fitted effect of over 55% in size
Target sequence (A8B2U2 whole entry, looked up): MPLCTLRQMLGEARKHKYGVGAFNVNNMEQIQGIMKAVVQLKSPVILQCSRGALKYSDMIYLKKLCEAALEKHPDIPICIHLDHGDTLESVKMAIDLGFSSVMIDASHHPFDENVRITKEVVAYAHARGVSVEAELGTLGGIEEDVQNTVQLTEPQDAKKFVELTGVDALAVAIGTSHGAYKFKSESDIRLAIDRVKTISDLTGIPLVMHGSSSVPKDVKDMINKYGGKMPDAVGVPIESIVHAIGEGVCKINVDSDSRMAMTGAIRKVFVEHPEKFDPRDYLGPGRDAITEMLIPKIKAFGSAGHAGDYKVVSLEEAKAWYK
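40 nM FBPA preincubated 10 min at RT with compound (up to 57.5 uM final), then substrate plus GAPDH/TPI/NAD/arsenate coupling and diaphorase/resazurin added. Fluorescence read after 20 min at RT, 525/598 nm.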
Active calls of the source: *. The full list was thinned out, with hits kept by preference. Unless noted, the call rests on the fitted dose curve; in most records, active means well fitted curve in the direction sought with a large enough effect; inconclusive means small, poorly fitted or top-dose-only effect, or another doubt; inactive means no such curve, though single readings can be large; an effect the other way counts as inactive or inconclusive.

COc1ccc(/C=N/NC(=O)COc2ccc(Cl)cc2Cl)cc1Cn1nc(C)cc1C was read as Cycloheximide cs -3, Shiga inhibitor -7, LmPK inh 1%, TbPYK inhibitor -3%, RE007 growth inh 11% and Giardia FBPA inh 7%.
`Cc1ccc2cc(CCNC(=O)c3ccco3)c(=O)[nH]c2c1` gave Cycloheximide cs 31*, Shiga inhibitor 63*, LmPK inh -2%, TbPYK inhibitor 2%, RE007 growth inh 9% and Giardia FBPA inh 5%.
Screening COc1ccc(Nc2ncc3c(n2)CCN(Cc2cccc(F)c2F)C3)c(OC)c1 returned TbPYK inhibitor 0%.
O=C(CN1CCCCCC1)N/N=C/c1cccc(Cl)c1 was read as Cycloheximide cs 27, Shiga inhibitor -3, LmPK inh -1%, TbPYK inhibitor -2%, RE007 growth inh -24% and Giardia FBPA inh -22%.
`CCCNCc1cc(Br)ccc1OCC(=O)NCCc1ccccc1` gave Cycloheximide cs -6, Shiga inhibitor -8, LmPK inh 2%, TbPYK inhibitor -13%, RE007 growth inh -24% and Giardia FBPA inh 0%.
NC(=O)c1c(NC(=O)c2ccc(F)cc2)sc2c1CCC2 was read as Cycloheximide cs 53*, Shiga inhibitor 45*, LmPK inh -1%, TbPYK inhibitor 0%, RE007 growth inh -13% and Giardia FBPA inh -6%.
For CC1CN(S(=O)(=O)c2cccc(C(=O)Nc3ccc(S(=O)(=O)NC4=NCCCCC4)cc3)c2)CC(C)O1 (stereo unspecified) the results were TbPYK inhibitor 0% and RE007 growth inh -19%.
`COc1ccc(-[n+]2c(C)cc(/C=C3\Sc4ccccc4N3C)cc2C)cc1` gave Cycloheximide cs 33, Shiga inhibitor 62*, LmPK inh 1%, TbPYK inhibitor -18%, RE007 growth inh inconclusive and Giardia FBPA inh -26%.
`COc1cccc(-c2ccc(NC(=O)C3CCCN(Cc4nccn4C)C3)cc2)c1` (stereo unspecified) gave Cycloheximide cs 22*, Shiga inhibitor 35*, LmPK inh 1%, TbPYK inhibitor 9% and RE007 growth inh -2%.
For COc1ccc(/C=N/N2CCN(C)CC2)cc1O the results were Cycloheximide cs 0, Shiga inhibitor 4, LmPK inh 0%, TbPYK inhibitor 5%, RE007 growth inh -9% and Giardia FBPA inh inconclusive.
`Cc1ccc(Nc2ncnc3nc[nH]c23)cc1Cl` gave Cycloheximide cs 50*, Shiga inhibitor 63*, LmPK inh 3%, TbPYK inhibitor -8%, RE007 growth inh 0% and Giardia FBPA inh 0%.
`CCOc1ccc2nc(NC(=O)c3ccco3)sc2c1` gave Cycloheximide cs 39*, Shiga inhibitor 38, LmPK inh inconclusive, TbPYK inhibitor -31%, RE007 growth inh inconclusive and Giardia FBPA inh 11%.
`COc1cccc(NC(=S)NCc2ccccc2)c1` gave Cycloheximide cs 22*, Shiga inhibitor 33*, LmPK inh -4%, TbPYK inhibitor -3%, RE007 growth inh -13% and Giardia FBPA inh -5%.
Screening COc1ccc(-c2csc(Nc3cccc(C)n3)n2)cc1 returned Cycloheximide cs 38*, Shiga inhibitor 71*, LmPK inh -3%, TbPYK inhibitor -3%, RE007 growth inh 4% and Giardia FBPA inh 8%.
Screening c1ccc(COc2ccc(CNn3cnnc3)cc2)cc1 returned Cycloheximide cs 26*, Shiga inhibitor 65*, LmPK inh -9%, TbPYK inhibitor 4%, RE007 growth inh 0% and Giardia FBPA inh -4%.
Screening COc1ccc(C(=O)c2coc3ccc(O)c(CN4CCOCC4)c23)cc1 returned Cycloheximide cs 13*, Shiga inhibitor 38*, LmPK inh 7%, TbPYK inhibitor -3%, RE007 growth inh -1% and Giardia FBPA inh 0%.
`COC(=O)c1cccc(NC(=O)c2cccc(OC)c2)c1` gave Cycloheximide cs 53*, Shiga inhibitor 104*, LmPK inh inconclusive, TbPYK inhibitor -15%, RE007 growth inh -25% and Giardia FBPA inh 1%.
For CC(C)CCC1(C)NC(=O)N(CC(=O)Nc2ccc3c(c2)OCCO3)C1=O (stereo unspecified) the results were TbPYK inhibitor 2% and RE007 growth inh -6%.
`CN(C)c1ccc(/C=C(\C#N)C(=O)c2ccccc2)cc1` gave Cycloheximide cs 14*, Shiga inhibitor 41, LmPK inh inconclusive, TbPYK inhibitor 1%, RE007 growth inh -7% and Giardia FBPA inh 3%.
For COC(=O)Cc1c(C)c2ccc(OC3CCCCC3=O)c(C)c2oc1=O (stereo unspecified) the results were Cycloheximide cs 16, Shiga inhibitor 40, LmPK inh 2%, TbPYK inhibitor -4%, RE007 growth inh -9% and Giardia FBPA inh -10%.
Screening COc1ccccc1-c1cc(C(=O)Nc2c(F)cc(F)cc2Br)no1 returned Cycloheximide cs 5, Shiga inhibitor -4, LmPK inh 7%, TbPYK inhibitor 2%, RE007 growth inh 12% and Giardia FBPA inh 1%.
For CCOC(=O)/C=C1\Nc2ccccc2SC1=O the results were Cycloheximide cs 3, Shiga inhibitor -13, LmPK inh 4%, TbPYK inhibitor -19%, RE007 growth inh 2% and Giardia FBPA inh 4%.
`CCOC(=O)c1ccc(NC(=O)c2ccc[n+]([O-])c2)cc1` gave Cycloheximide cs -6, Shiga inhibitor -9, LmPK inh -5%, TbPYK inhibitor 2%, RE007 growth inh 1% and Giardia FBPA inh -1%.
Screening COc1cc(C2Nc3cccc4cccc(c34)N2)ccc1O returned Cycloheximide cs 0, Shiga inhibitor -11, LmPK inh -22%, TbPYK inhibitor -4%, RE007 growth inh 4% and Giardia FBPA inh inconclusive.
Screening CCNC(=O)C1CCCN(C(=O)c2cnc3ccccc3n2)CC1 (stereo unspecified) returned TbPYK inhibitor -16% and RE007 growth inh -10%.
Screening CC[C@H](C)[C@H]1CNC(=S)N1CC1CCN(CCC(C)C)CC1 returned TbPYK inhibitor -6% and RE007 growth inh 2%.
Screening COc1ccc(NC(=O)Cc2coc3cc(C)ccc23)cn1 returned Cycloheximide cs 21, Shiga inhibitor 69*, LmPK inh -2%, TbPYK inhibitor -2%, RE007 growth inh -7% and Giardia FBPA inh -22%.
Screening Nc1c(C(=O)Nc2cccc(F)c2)nnn1-c1ccc2c(c1)OCCO2 returned Cycloheximide cs 20*, Shiga inhibitor 70*, LmPK inh -3%, TbPYK inhibitor -12%, RE007 growth inh 0% and Giardia FBPA inh 7%.
Screening Cc1ccc(S(=O)(=O)c2nnn3c2nc(N(C)Cc2ccccc2)c2cc(Cl)ccc23)cc1C returned TbPYK inhibitor 2%.
For COc1ccc(NC(=O)Nc2cnccn2)cc1OC the results were Cycloheximide cs 6, Shiga inhibitor 9, LmPK inh -3%, TbPYK inhibitor -10%, RE007 growth inh 2% and Giardia FBPA inh -7%.
